From PubChem BioAssay (NCI) come the findings set out here.

This is part of a sample that, as a whole, favours compounds with a hit. Of some 83,000 tested, about 20% had one in any assay.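 Single-concentration screen, 48 h exposure, 96-well plates. Endpoint: percent growth. Below 10 = active.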 Unmarked numbers belong to inactive results. Active and inactive are the calls of the source.

Among the test systems are SR leukemia; RPMI-8226 leukemia; OVCAR-8 ovarian; OVCAR-5 ovarian; OVCAR-4 ovarian; SK-OV-3 ovarian; IGROV1 ovarian; OVCAR-3 ovarian; HS 578T breast; NCI/ADR-RES ovarian; T-47D breast; BT-549 breast; MDA-MB-435 melanoma; SW-620 colon; MCF7 breast; HCT-116 colon; HCC-2998 colon; KM12 colon.
What all share (assay): NCI-60 one-dose screen, 48 h (100 = growth as untreated, 0 = no growth, -100 = all killed)
Holding throughout (conditions): 10 µM unless noted

On to `CCCCn1sc(=O)n(Cc2ccc(CNC(=O)OCc3ccc4c(Br)cc(Br)c(O)c4n3)cc2)c1=O`, for which the growth in the assay on SR leukemia was 5.73% (active); in the assay on RPMI-8226 leukemia it was 18.7%; in the assay on OVCAR-8 ovarian, 13.7%; in the assay with OVCAR-5 ovarian, 52%; with OVCAR-4 ovarian, 51.7%; with SK-OV-3 ovarian, 34.6%. Moreover, the growth with IGROV1 ovarian is 15.7%; in the assay on OVCAR-3 ovarian, -0.408% (active); in the assay with HS 578T breast it was 18.6%; in the assay on NCI/ADR-RES ovarian, 9.82% (active); in the assay on T-47D breast, 69.9%; in the assay on BT-549 breast, -16.2% (active). Besides, the growth with MDA-MB-435 melanoma was -35.4% (active); in the assay on SW-620 colon, 24.5%; with MCF7 breast it was 12%; in the assay on HCT-116 colon it was 7.95% (active); in the assay on HCC-2998 colon it was 24.8%; in the assay on KM12 colon, 2.42% (active).
On to `COC(=O)C1=Nc2ccc(F)cc2/C1=C\c1sc(Nc2ccc(O)cc2)nc1O`, for which the growth with SR leukemia was 24.2%; in the assay on RPMI-8226 leukemia it was 62%; in the assay with OVCAR-8 ovarian, 83%; with OVCAR-5 ovarian, 98%; in the assay with OVCAR-4 ovarian it was 64.8%; with SK-OV-3 ovarian it was 102%. In addition, the growth in the assay with IGROV1 ovarian is 68.5%; in the assay on OVCAR-3 ovarian it was 19.8%; with HS 578T breast, 46.1%; in the assay with NCI/ADR-RES ovarian, 94.5%; in the assay with T-47D breast, 62.4%; with BT-549 breast, 35%. The growth in the assay on MDA-MB-435 melanoma is 0.954% (active); in the assay with SW-620 colon it was 65.9%; in the assay with MCF7 breast, 22%; in the assay with HCT-116 colon it was 64%; with HCC-2998 colon it was 79.3%; in the assay with KM12 colon, 49.5%.
For `O=C1N[C@@H]2[C@@H](O)[C@@H](O)[C@H](O)C[C@H]2c2cc3c(c(O)c21)OCCO3`, the growth in the assay on SR leukemia was -2.37% (active); with RPMI-8226 leukemia, -28% (active); in the assay with OVCAR-8 ovarian it was -13.8% (active); with OVCAR-5 ovarian, 3% (active); with OVCAR-4 ovarian, -8.78% (active); in the assay with SK-OV-3 ovarian, -10.9% (active). The growth in the assay on IGROV1 ovarian is -16.7% (active); in the assay on OVCAR-3 ovarian it was -13% (active); with HS 578T breast, -9.44% (active); in the assay on NCI/ADR-RES ovarian it was -0.441% (active); in the assay with T-47D breast, -15.8% (active); in the assay with BT-549 breast it was -17.5% (active). Moreover, the growth in the assay with MDA-MB-435 melanoma was 1.45% (active); in the assay with SW-620 colon it was 4.85% (active); with MCF7 breast it was -13.3% (active); in the assay with HCT-116 colon, -3.3% (active); with HCC-2998 colon it was -46.2% (active); in the assay with KM12 colon it was -2.6% (active).
Take `COc1ccc(-c2oc(=O)ccc2-c2cc(OC)c(OC)c(OC)c2)cc1O`: the growth was 8.87% (active) in the assay on SR leukemia; 14.6% in the assay with RPMI-8226 leukemia; 23.1% in the assay on OVCAR-8 ovarian; 35.7% in the assay with OVCAR-5 ovarian; 47.6% in the assay with OVCAR-4 ovarian; 28.3% in the assay on SK-OV-3 ovarian. In addition, the growth in the assay on IGROV1 ovarian was 29.8%; in the assay with OVCAR-3 ovarian it was -59.3% (active); in the assay with HS 578T breast, -7.79% (active); in the assay on NCI/ADR-RES ovarian, 29.1%; in the assay on T-47D breast, 44.7%; in the assay on BT-549 breast, 24.7%. Further, the growth was -64.9% (active) in the assay with MDA-MB-435 melanoma; 14.8% in the assay with SW-620 colon; 10.6% in the assay on MCF7 breast; -30.2% (active) in the assay on HCT-116 colon; 211% with HCC-2998 colon; 22.6% in the assay with KM12 colon.
As to `CCOC(=O)c1c2c(n3c1NCC3)-c1ccccc1C2=O`, the growth is 100% in the assay with SR leukemia; 105% in the assay with RPMI-8226 leukemia; 99.4% in the assay with OVCAR-8 ovarian; 89.4% in the assay with OVCAR-5 ovarian; 99.7% in the assay with OVCAR-4 ovarian; 104% in the assay on SK-OV-3 ovarian. Further, the growth in the assay with IGROV1 ovarian was 67.3%; in the assay with OVCAR-3 ovarian it was 92.1%; with HS 578T breast it was 106%; in the assay on NCI/ADR-RES ovarian it was 102%; in the assay with T-47D breast, 97.7%; in the assay with BT-549 breast, 86.9%. Besides, the growth in the assay with MDA-MB-435 melanoma was 90.8%; in the assay with SW-620 colon it was 91.8%; with MCF7 breast, 90.6%; in the assay with HCT-116 colon it was 103%; in the assay on HCC-2998 colon it was 91.4%; in the assay with KM12 colon, 103%.
Regarding `COc1ccc(NC(=O)c2sc3nc(C)c(C(O)c4ccccc4)cc3c2N)cc1` (stereo not given), the growth in the assay on SR leukemia is 4.79% (active); with RPMI-8226 leukemia it was 11.8%; in the assay with OVCAR-8 ovarian, 27.6%; with OVCAR-5 ovarian, 37.9%; with OVCAR-4 ovarian, 78%; with SK-OV-3 ovarian, 24.1%. In addition, the growth in the assay on IGROV1 ovarian was 36.6%; with OVCAR-3 ovarian, 8.68% (active); in the assay on HS 578T breast, 22.8%; in the assay with NCI/ADR-RES ovarian, 10.6%; in the assay on T-47D breast it was 23.9%; with BT-549 breast, 65.8%. The growth was -27.8% (active) with MDA-MB-435 melanoma; 25.4% in the assay on SW-620 colon; 19.1% in the assay on MCF7 breast; 21.4% with HCT-116 colon; 19.4% in the assay with HCC-2998 colon; 20.3% with KM12 colon.
For `Fc1ccc(COc2ccc(Nc3ncnc4sc5c(c34)CCCC5)cc2)cc1`, the growth with SR leukemia is 95.8%; in the assay on RPMI-8226 leukemia it was 79.4%; in the assay on OVCAR-8 ovarian, 101%; in the assay on OVCAR-5 ovarian, 112%; with OVCAR-4 ovarian, 110%; in the assay with SK-OV-3 ovarian, 92.6%. Moreover, the growth with IGROV1 ovarian is 95.3%; with OVCAR-3 ovarian, 93.2%; in the assay on HS 578T breast, 98.8%; in the assay on NCI/ADR-RES ovarian it was 95.9%; in the assay on T-47D breast it was 86.6%; in the assay with BT-549 breast, 99.1%. Moreover, the growth is 96.1% in the assay with MDA-MB-435 melanoma; 92% in the assay with SW-620 colon; 88.2% in the assay with MCF7 breast; 93.7% in the assay with HCT-116 colon; 104% in the assay on HCC-2998 colon; 90.1% in the assay with KM12 colon.
For `N#Cc1c(-c2ccccc2)nc2c(c(-c3ccccc3)nn2-c2ccccc2)c1-c1ccc(N2CCOCC2)cc1`, the growth was 24.5% in the assay on SR leukemia; 76% with RPMI-8226 leukemia; 99% in the assay with OVCAR-8 ovarian; 102% in the assay with OVCAR-5 ovarian; 103% in the assay on OVCAR-4 ovarian; 108% with SK-OV-3 ovarian. The growth was 87.7% in the assay on IGROV1 ovarian; 96% in the assay with OVCAR-3 ovarian; 104% in the assay on HS 578T breast; 94.6% in the assay on NCI/ADR-RES ovarian; 96.7% with T-47D breast; 99.8% with BT-549 breast. For the same compound, the growth in the assay on MDA-MB-435 melanoma is 90.5%; in the assay on SW-620 colon, 45.6%; in the assay with MCF7 breast, 57.6%; in the assay on HCT-116 colon, 65.5%; with HCC-2998 colon, 107%; in the assay with KM12 colon, 95.7%.
Consider `CN1CCCc2cc(/C=C3/SC(=S)N(CCc4ccc(O)cc4)C3=O)ccc21`, for which the growth with SR leukemia was 32.9%; in the assay with RPMI-8226 leukemia, 49.5%; with OVCAR-8 ovarian, 96.6%; with OVCAR-5 ovarian it was 108%; in the assay with OVCAR-4 ovarian, 87.2%; in the assay on SK-OV-3 ovarian, 111%. For the same compound, the growth in the assay with IGROV1 ovarian is 76%; in the assay with OVCAR-3 ovarian it was 88.2%; in the assay on HS 578T breast, 93.9%; in the assay with NCI/ADR-RES ovarian it was 83.3%; in the assay on T-47D breast, 84%; in the assay on BT-549 breast it was 84.9%. Besides, the growth was 17.5% in the assay with MDA-MB-435 melanoma; 85% in the assay on SW-620 colon; 72.2% in the assay with MCF7 breast; 89.3% with HCT-116 colon; 106% in the assay with HCC-2998 colon; 48.7% with KM12 colon.
`CN1CCN(Cc2ccc(NC(=O)c3cncc(C#Cc4cncc5ncccc45)c3)cc2C(F)(F)F)CC1`: the growth with SR leukemia was -37.7% (active); with RPMI-8226 leukemia, 9.58% (active); in the assay with OVCAR-8 ovarian, 28.1%; with OVCAR-5 ovarian it was 25.2%; with OVCAR-4 ovarian, 17.3%; in the assay with SK-OV-3 ovarian, -3.03% (active). Also, the growth was 1.13% (active) in the assay on IGROV1 ovarian; 36.3% in the assay on OVCAR-3 ovarian; -5.88% (active) in the assay with HS 578T breast; 30.9% in the assay with NCI/ADR-RES ovarian; 60.9% in the assay on T-47D breast; 38.6% in the assay with BT-549 breast. In addition, the growth in the assay with MDA-MB-435 melanoma was 10.6%; in the assay on SW-620 colon, -26.7% (active); in the assay on MCF7 breast, 13.7%; in the assay on HCT-116 colon, -58.3% (active); with HCC-2998 colon it was 13.9%; in the assay with KM12 colon, 10.7%.
